Laboratory results published in PubChem BioAssay AID651789 (National Center for Advancing Translational Sciences (NCATS), 2012).
Results filed as inconclusive are left out. Where a call stands in place of a potency, no number is given. The source made the active and inactive calls. The call rests on the fitted dose curve; in most records, active means well fitted inhibition curve with a large enough effect; inconclusive means small, poorly fitted or top-dose-only effect; inactive means no such curve, though single readings can be large or run the other way.

Test: Acumen qHTS Assay for Inhibitors of the mTORC1 Signaling Pathway in WT MEF Cells: Hit Validation; further: nearly all actives have a fitted effect of over 60% in size
Conditions: Acumen imaging; series mostly up to 37.3 µM
Method in brief: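 Read-out is immunofluorescent phospho-rpS6 (Ser235/236) normalised to PI-stained cell number, reported as % active cells using a 7.5 nM rapamycin threshold. Cells: WT or Tsc2-/-, p53-/- MEFs, compound-exposed 24 h at 37C; PI count also tracks viability.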
Potency means the concentration at half of the fitted maximal effect.

Row | Structure (SMILES) | Potency
1 | COc1ccccc1-c1noc(CSc2nc3ccc(C)cc3[nH]2)n1 | inactive
2 | CCC(C)NC(=O)c1sc2nc(C)c(C(=O)Nc3ccc(C)cc3C)c(-c3ccc(Cl)cc3)c2c1N (centres undefined) | inactive
3 | CCc1ccc(OCC(=O)N(Cc2ccc(C)cc2)Cc2ccco2)cc1 | inactive
4 | COC(=O)c1c(C)oc2ccc(N(C(=O)c3ccncc3)S(=O)(=O)c3ccc(OC)cc3)cc12 | 4.14 µM (active)
5 | COc1cc(CNc2ccc3c(c2)ncn3C(C)C)cc(OC)c1OC | inactive
6 | CCN1CCOC(=O)C1CC(=O)Nc1ccc(Br)cc1 (centres undefined) | inactive
7 | CN1CCN(C2(CNC(=O)c3ccc(C(C)(C)C)cc3)CCCCC2)CC1 | inactive
8 | CC(=O)Nc1cccc(NC(=O)C(=O)NCCc2sc(-c3ccccc3)nc2C)c1 | 7.36 µM (active)
9 | O=C(/C=C/c1ccco1)Nc1ccc(Cl)c(-c2nc3cc(Cl)ccc3o2)c1 | inactive
10 | COc1ccc(NC(=O)c2ccc3c(=O)n4nc(Nc5cc(C)ccc5C)sc4nc3c2)cc1 | 2.93 µM (active)
11 | Cc1ccc(C)c(NC(=O)Nc2cc3c(cc2N2CCCCC2)n(C)c(=O)n3C)c1 | inactive
12 | CCOC(=O)c1ccc(N2C(=O)c3n[nH]c(C)c3C2c2cccc(Br)c2)cc1 (centres undefined) | inactive
13 | CCCN1C(=O)C(Cc2nc3ccccc3c(=O)n2CC)c2ccccc21 (centres undefined) | inactive
14 | O=C(NCC(c1cccs1)S(=O)(=O)c1cccs1)c1ccccc1 (centres undefined) | inactive
15 | CCS(=O)(=O)c1ncc(Cl)c(C(=O)NCc2ccccc2)n1 | 3.29 µM (active)
16 | COc1ccc(C)cc1NC(=O)C(Cc1ccccc1)NS(=O)(=O)c1ccc(Br)s1 (centres undefined) | inactive
17 | COc1ccc(Cl)cc1NC(=O)CCCS(=O)(=O)c1nc(-c2ccc(OC)c(OC)c2)cc(C(F)(F)F)n1 | 3.69 µM (active)
18 | Cc1oc2c(cc(NS(=O)(=O)c3ccc(C(C)C)cc3)c3ccccc32)c1C(=O)OCc1ccccc1 | inactive
19 | COc1ccc(OCC(O)Cn2c(=N)n(CCN3CCCCC3)c3ccccc32)cc1 (centres undefined) | inactive
20 | CC(C)c1nnc(NC(=O)c2nc(S(=O)(=O)Cc3ccccc3)ncc2Cl)s1 | 5.21 µM (active)
21 | Cc1ccc(C)c(Cn2c3ccccc3c3cnn(CC(=O)NC(C)CCc4ccccc4)c(=O)c32)c1 (centres undefined) | 18.5 µM (active)
22 | COc1ccc(OCc2nc3c4c(-c5ccccc5)c(-c5ccccc5)oc4ncn3n2)cc1 | inactive
23 | CCCCNC(=O)CSc1nc2nc(C)c(Cc3ccccc3C)c(C)n2n1 | inactive
24 | CS(=O)c1ccc(-c2nc(-c3ccc(F)cc3)c(-c3ccncc3)[nH]2)cc1 (centres undefined) | inactive
